{"source": "PubChem BioAssay (NCATS)", "note": "Unmarked numbers belong to inactive results. Activity calls are given as the source filed them. The rule behind the calls is not given here. Potency is the fitted concentration of half-maximal effect."}
{"tested_on": "HIV-1 nucleocapsid protein NCp7 (binding to TG oligonucleotide)", "experiment": "HIV Nucleocapsid (AID 346);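 note: potency is for inhibitors that block NC binding and lower polarization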", "settings": "HIV-1 NC / fluorescein-TGTGTGTG probe, fluorescence polarization", "method_in_brief": "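NCp7 100 nM + fluorescein TG4xF 10 nM; Hepes pH 7.5/250mM NaCl/1uM ZnCl2/0.004% PEG 20000; 1 hr RT; FP, 45 s exposure; oligo-only wells as negative control.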"}
{"smiles": "COCCn1c(=O)c(C)nc2cnc(OC)nc21", "Potency": "> 20 µM"}
{"smiles": "COc1ccc(C(=O)N2CCC3(CCN(Cc4ccc(C#N)cc4)CC3)CC2)cc1", "Potency": "> 20 µM"}
{"smiles": "O=c1c(-c2ccccc2)nc2cncnc2n1-c1ccccc1", "Potency": "> 20 µM"}
{"smiles": "O=C(c1cnccn1)N1CCC2(CCN(Cc3nccs3)CC2)CC1", "Potency": "> 20 µM"}
{"smiles": "COc1ncc2nc(-c3ccc(F)cc3)c(=O)n(C3CC3)c2n1", "Potency": "> 20 µM"}
{"smiles": "CN(C)c1ncc2nc(-c3ccccc3)c(=O)n(C3CC3)c2n1", "Potency": "> 20 µM"}
{"smiles": "COc1ccc(CNc2ncncc2-c2ccc3c(c2)OCO3)c(OC)c1", "Potency": "> 20 µM"}
{"smiles": "O=C(c1ccco1)N1CCC[C@@]2(CCN(c3ccccn3)C2)C1", "Potency": "> 20 µM"}
{"smiles": "O=C(c1cccc(F)c1)N1CCC[C@@]2(CCN(C(c3ccccc3)c3ccccc3)C2)C1", "Potency": "> 20 µM"}
{"smiles": "Cc1noc(C)c1-c1nccc(N(C)Cc2ccco2)n1", "Potency": "> 20 µM"}
{"smiles": "CN(C)Cc1ccccc1-c1nccc(Nc2ccc(F)cc2)n1", "Potency": "> 20 µM"}
{"smiles": "COc1cccc(-c2cc(N(C)Cc3ccco3)ncn2)c1", "Potency": "> 20 µM"}
{"smiles": "O=S(=O)(c1ccccc1)N1CCC2(CCN(Cc3nccs3)CC2)CC1", "Potency": "> 20 µM"}
{"smiles": "O=C(c1csnn1)N1CCC2(CCCN(c3ccccn3)C2)CC1", "Potency": "> 20 µM"}
{"smiles": "COc1ccccc1CNc1ncncc1-c1ccoc1", "Potency": "> 20 µM"}
{"smiles": "Cc1ccccc1-c1cc(N2CCN(C)CC2)ncn1", "Potency": "> 20 µM"}
{"smiles": "O=C(c1cnccn1)N1CCC2(CCN(Cc3ccccc3)CC2)CC1", "Potency": "> 20 µM"}
{"smiles": "FC(F)(F)c1ccccc1-c1cc(NCc2ccccc2)ncn1", "Potency": "> 20 µM"}
{"smiles": "COc1ccc2[nH]cc(CCNc3nc(-c4c(C)noc4C)nc4ccccc34)c2c1", "Potency": "> 20 µM"}
{"smiles": "O=c1c(-c2cc(F)cc(F)c2)nc2cnc(N3CCOCC3)nc2n1Cc1cccs1", "Potency": "> 20 µM"}
{"smiles": "CN(C)c1ncc2nc(-c3ccc(Cl)cc3)c(=O)n(Cc3ccc(F)cc3)c2n1", "Potency": "> 4 µM"}
{"smiles": "COc1ccc(CNc2ncnc3ccc(-c4ccoc4)cc23)c(OC)c1", "Potency": "> 20 µM"}
{"smiles": "c1cn(-c2cc(-c3ccc4c(c3)OCO4)ncn2)cn1", "Potency": "> 20 µM"}
{"smiles": "COc1ccccc1-c1ccc2ncnc(NCc3ccccc3)c2c1", "Potency": "> 20 µM"}
{"smiles": "CN(C)C(=O)c1ccc(-c2cncnc2-n2ccnc2)cc1", "Potency": "> 20 µM"}
{"smiles": "O=c1cnc2cnc(N3CCNCC3)nc2n1Cc1cccs1", "Potency": "> 20 µM"}
{"smiles": "COCCn1c(=O)c(-c2ccc(Cl)cc2)nc2cnc(Oc3cccc(Cl)c3)nc21", "Potency": "> 20 µM"}
{"smiles": "COCCn1c(=O)c(-c2ccc(OC)cc2)nc2cnc(Nc3cccc(OC)c3)nc21", "Potency": "8.97 µM (active)"}
{"smiles": "COc1ccc(Oc2ncc3nc(-c4cc(F)cc(F)c4)c(=O)n(C4CC4)c3n2)cc1", "Potency": "> 20 µM"}
{"smiles": "COCCn1c(=O)c(-c2ccccc2)nc2cncnc21", "Potency": "> 20 µM"}
{"smiles": "CN(C)Cc1ccccc1-c1nc(N2CCOCC2)c2ccccc2n1", "Potency": "> 20 µM"}
{"smiles": "O=C(c1cc(C(F)(F)F)cc(C(F)(F)F)c1)N1CCC[C@@]2(CCN(Cc3nccs3)C2)C1", "Potency": "> 20 µM"}
{"smiles": "CN1CCN(c2nc(-c3ccoc3)nc3ccccc23)CC1", "Potency": "> 20 µM"}
{"smiles": "O=C(c1cccc(F)c1)N1CCC2(CCCN(Cc3ccncc3)C2)CC1", "Potency": "> 20 µM"}
{"smiles": "N#Cc1ccc(CN2CCC3(CC2)CCN(C(=O)c2csnn2)CC3)cc1", "Potency": "> 20 µM"}
{"smiles": "O=c1c(CCc2ccccc2)nc2cnc(N3CCNCC3)nc2n1Cc1cccs1", "Potency": "> 20 µM"}
{"smiles": "COc1ccccc1-c1cncnc1NCCN1CCOCC1", "Potency": "> 20 µM"}
{"smiles": "Cc1cnc(CNc2ncnc3ccc(-c4ccccc4C#N)cc23)cn1", "Potency": "> 20 µM"}
{"smiles": "O=C(c1ccncc1)N1CCC2(CC1)CN(c1ncccn1)C2", "Potency": "> 20 µM"}
{"smiles": "COc1ccccc1CN1CC2(CCN(C(=O)c3cccc(F)c3)CC2)C1", "Potency": "> 20 µM"}
